Among all 420,000 compounds or so, about 64,000 (15%) were called active. Inconclusive results (about 27%) are left out. The call rests on the fitted dose curve; in most records, active means well fitted inhibition curve with a large enough effect; inconclusive means small, poorly fitted or top-dose-only effect; inactive means flat fitted curve, though single readings scatter. The list is a sample of the results. Entries that show only a call come without a potency.
Assay: qHTS for Inhibitors of human tyrosyl-DNA phosphodiesterase 1 (TDP1): qHTS in cells in absence of CPT; further: nearly all actives have a fitted effect of over 55% in size
Settings: DT40 Tdp1-/- hTDP1 cells, no CPT, ATP luminescence, 48 h; activity change, negative = growth inhibition: at 46.2 µM (top of the series)
Summary of the method: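 Growth kinetics read by CellTiter-Glo luminescence after ≥48 hr at 37 °C. Cells: DT40 Tdp1-/- stably carrying human TDP1, 400 per well, compound exposure in the absence of CPT (DMSO vehicle).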
For CCN(CC(=O)Nc1c(F)cccc1F)C(=O)Cc1cccs1, the Potency was “inactive”. In the case of Cc1cccc(N2CCN(C3=C(c4ccccc4)C(=O)c4ccccc43)CC2)c1C, the Potency is reported as 11.6 µM (active). For COc1cccc(OC)c1C(=O)Nc1c(C(=O)N2CCN(c3ccccn3)CC2)oc2ccccc12, the Potency was 25.9 µM (active). With O=C(O)c1cc(S(=O)(=O)NC2CCCc3ccccc32)ccc1O (configuration not stated) the Potency was “inactive”. With CC(=O)Nc1nc(N(C)C)nc(N(C)C)n1 the Potency was “inactive”. In the case of O=C(NCCCN1CCOCC1)c1ccccc1NS(=O)(=O)c1ccc(F)cc1, the Potency is reported as “inactive”. In the case of S=c1[nH]nc(-c2ccccc2)n1/N=C/c1c[nH]c2ccccc12, the Potency is reported as 6.51 µM (active). For COCCNC(=O)C1CCN(S(=O)(=O)c2ccc3c(c2)OCCO3)CC1, the Potency was “inactive”. In the case of COc1ccc(-n2c(C)nc3c(cnn3-c3ccccc3)c2=O)cc1, the Potency is reported as 16.4 µM (active). With N[C@@H](C(=O)O)c1ccc(P(=O)(O)O)cc1 the Potency was “inactive”. With Cc1c(C(=O)N(C)CCc2cnn(C)c2)oc2c(F)cccc12 the Potency was “inactive”. With COc1ccc(CCNC(=O)CCCCn2c(=O)[nH]c3ccccc3c2=O)cc1OC the Potency was “inactive”. With CN1CCN(Cc2nc3c(c(=O)n(C)c(=O)n3C)n2Cc2cccc3ccccc23)CC1 the Potency was “inactive”. For O=C(CN1CCOCC1)Nc1ccc(NC(=O)CN2CCOCC2)c(Cl)c1, the Potency was “inactive”. For C[C@@H]1C(c2ccc(F)cc2)=NN(c2ccc(Br)cc2)[C@H]1C(=O)N1CCOC1=O, the Potency was 20.6 µM (active). For Cc1cccc(NC(=O)C2CCCN(C(=O)NCc3ccccc3)C2)c1C (configuration not stated), the Potency was “inactive”. With C/C(CC(=O)Nc1ccc(N(C)C)cc1)=N\NC(=O)c1ccccc1F the Potency was “inactive”. For Cc1ccc(NC(=O)CSc2nnc(COc3ccccc3C)o2)cc1, the Potency was “inactive”. For Cc1ccccc1-c1nc(N(C)Cc2ccco2)c2ccccc2n1, the Potency was “inactive”. In the case of Cc1cc(C)c2nc(NC(=O)C3CCCO3)sc2c1 (configuration not stated), the Potency is reported as “inactive”. For Cc1nn(C)c(C)c1S(=O)(=O)N1CCc2ccccc21, the Potency was “inactive”. With O=C(Nc1nsc(-c2ccccc2)n1)c1ccncc1 the Potency was “inactive”. In the case of C=CCNC(=O)C1CC=CCC1C(=O)O (configuration not stated), the Potency is reported as “inactive”. With CC(NCc1nc2ccccc2n1C)C12CC3CC(CC(C3)C1)C2 (configuration not stated) the Potency was 23.1 µM (active). For Cc1ccc(-n2cc3ccc([N+](=O)[O-])cc3n2)cc1, the Potency was 16.4 µM (active). With CC(C)CN1C(=O)CN(S(C)(=O)=O)CC1(C)C(=O)NCc1ccccc1 (configuration not stated) the Potency was “inactive”. In the case of CC1(C)CC(CC(=O)O)C(=O)O1 (configuration not stated), the Potency is reported as “inactive”. In the case of CC(=O)c1ccc(NC(=O)c2ccc3c(Cl)c4c(nc3c2)CCCC4)cc1, the Potency is reported as 18.4 µM (active). With COc1cccc(NC(=O)c2cc(S(=O)(=O)N3CCc4ccccc43)cn2C)c1 the Potency was “inactive”. With O=C(CCN1C(=O)[C@@H]2Cc3ccccc3CN2C1=O)NCCc1ccccc1 the Potency was “inactive”. In the case of CC(C)c1nc(SCC(=O)NC(=O)NC(C)(C)C)n[nH]1, the Potency is reported as “inactive”. In the case of COc1ccc(S(=O)(=O)N2CCOCC2)c(C)c1C, the Potency is reported as “inactive”. In the case of COc1cccc2c(=O)n(CC(=O)N3CCCCCC3)ccc12, the Potency is reported as “inactive”. With Cc1cccc(S(=O)(=O)c2cn(Cc3ccccc3)c3cc(N4CCOCC4)c(F)cc3c2=O)c1 the Potency was 20.6 µM (active). For CCC(CC)NC(=O)/C=C/c1cccc([N+](=O)[O-])c1, the Potency was “inactive”. For c1cc(-c2nn[nH]n2)ccc1CN1CCCCC1, the Potency was “inactive”. In the case of O=C(CSc1ccc(-c2ccco2)nn1)NCc1ccc2c(c1)OCO2, the Potency is reported as “inactive”. With Cc1ccc(N(CCC(=O)O)S(=O)(=O)c2cccc(C(F)(F)F)c2)cc1 the Potency was “inactive”. In the case of COc1cccc(NC(=O)COC(=O)CCOc2ccccc2OC)c1, the Potency is reported as “inactive”. In the case of CCN(CC)C(=O)C(=O)c1cn(CC(=O)NCc2ccc3c(c2)OCO3)c2ccccc12, the Potency is reported as “inactive”. With CCOC(=O)[C@H]1[C@H]2COc3ccc(OC)cc3[C@@H]2N2C(=O)c3ccc(F)cc3NC(=O)[C@@]12C the Potency was “inactive”. In the case of O=C(C1CCCO1)N1CCN(C(=O)C23CC4CC(CC(C4)C2)C3)CC1 (configuration not stated), the Potency is reported as “inactive”. For COc1ccc(Cc2nnc(NC(=O)c3ccc(OC)cc3OC)s2)cc1, the Potency was “inactive”. In the case of Cc1cccc(N(CC(O)CN(C)C)S(=O)(=O)c2ccccc2)c1 (configuration not stated), the Potency is reported as “inactive”. For COc1cc2ccccc2cc1C(=O)N1CCOCC1, the Potency was “inactive”. For COc1cc(OC)c2c(c1Cl)OC1(C2=O)C(O)=CC(=O)CC1C (configuration not stated), the Potency was “inactive”. In the case of O=C(COC(=O)c1ccc(F)c(S(=O)(=O)N2CCOCC2)c1)NCc1ccc2c(c1)OCO2, the Potency is reported as “inactive”. For Cc1ccc(S(=O)(=O)N2CCN(C(=O)COC(=O)c3c(C)cc(C)cc3C)CC2)c(C)c1, the Potency was 10.3 µM (active). In the case of CSc1ncccc1C(=O)OCC(=O)N1CCOCC1, the Potency is reported as “inactive”. For Cc1ccc(/C(N)=N/OC(=O)COc2ccc(Cl)c(C)c2)cc1, the Potency was “inactive”. With CC1=NNC(=O)C1CCC(=O)N/N=C\c1ccc(Cl)c(Cl)c1 (configuration not stated) the Potency was “inactive”. In the case of CCOc1cc(/C=N/NC(=O)CN2CCCCC2)ccc1O, the Potency is reported as “inactive”. For CC(C)CCN1CCN(Cc2cn[nH]c2C2CCCCC2)CC1CCO (configuration not stated), the Potency was “inactive”. With O=C(Oc1ccc(-c2nc(-c3ccccn3)no2)cc1)c1ccccc1 the Potency was 9.2 µM (active). For CCOc1ccccc1NC(=O)C1CCCN(C(=O)Nc2ccccc2)C1 (configuration not stated), the Potency was “inactive”. With Cc1cccc(Nc2cc(C)nc(-n3nc(C)cc3C)n2)c1 the Potency was 3.26 µM (active). With CSc1nc2nc(-c3cccc(C(F)(F)F)c3)ccn2n1 the Potency was “inactive”. In the case of COc1ccc(CC(=O)N/N=C(\C)c2ccccn2)cc1, the Potency is reported as 7.31 µM (active). In the case of Cc1cc(C)cc(OCC(=O)NNC(=O)CCN2C(=O)c3ccccc3C2=O)c1, the Potency is reported as “inactive”. In the case of Cc1cc(C)c2nc(N3CCCC3)c(C#N)cc2c1, the Potency is reported as “inactive”. For COc1cc(-c2cc(C(=O)OCC(=O)Nc3ccc4c(c3)OCO4)c3ccccc3n2)cc(OC)c1OC, the Potency was “inactive”. In the case of CCc1ccc(NC(=O)CN2CCC(C(=O)c3ccc(OC)cc3)CC2)cc1, the Potency is reported as 23.1 µM (active). With Oc1ccc(-c2csc(Nc3cccnc3)n2)cc1 the Potency was 29.1 µM (active). With CCN1CCN(C(=O)CN(C)S(=O)(=O)c2ccc3ccccc3c2)CC1 the Potency was “inactive”. With Oc1c(C(c2cccs2)N2CCN(c3ccc(F)cc3)CC2)sc2ncnn12 (configuration not stated) the Potency was “inactive”. In the case of O=C(Nc1ccc(NC(=O)c2ccccc2F)cc1)c1ccccc1F, the Potency is reported as “inactive”. With Cc1cc(C(=O)OC(C)C(=O)Nc2cccc(S(=O)(=O)N3CCOCC3)c2)c(C)o1 (configuration not stated) the Potency was “inactive”. With CC(C)(C)OC(=O)N1CCC(C(=O)Nc2cccc(C(=O)NCCc3ccccc3)c2)CC1 the Potency was 14.6 µM (active). With O=[N+]([O-])c1ccc2c(c1)C(O)n1nc(-c3ccccc3)nc1S2 (configuration not stated) the Potency was “inactive”. For O=C(COC(=O)c1ccc(O)cc1O)NC(=O)c1ccccc1, the Potency was “inactive”. In the case of COc1ccccc1-c1nnc(NC(=O)c2cccc(N3C(=O)CCC3=O)c2)o1, the Potency is reported as “inactive”. In the case of O=C(NCc1ccccc1)C(c1ccc(F)cc1)N1CCN(C(=O)C2CCCO2)CC1 (configuration not stated), the Potency is reported as “inactive”. In the case of COc1ccccc1N1CCN(/N=C/c2ccc(O)cc2O)CC1, the Potency is reported as “inactive”. For COc1cccc(-n2ccn(CC(=O)NCc3ccc(C)cc3)c(=O)c2=O)c1, the Potency was “inactive”. In the case of Cn1c(=S)sc2ccc3ccccc3c21, the Potency is reported as “inactive”. For Cc1ccc(NS(=O)(=O)c2ccc(C)c(NC(=O)COc3ccc4ccccc4c3)c2)c(C)c1, the Potency was 16.4 µM (active). For Cc1n[nH]c(C)c1S(=O)(=O)N1CCCC(C(=O)NCC2COc3ccccc3O2)C1 (configuration not stated), the Potency was “inactive”. For Cc1cccc(C)c1OCC(O)CN1CCCCC1 (configuration not stated), the Potency was “inactive”. For Cc1cccc(NC(=S)NC(=O)c2ccc(Br)o2)c1, the Potency was “inactive”. With COc1cccc(/C=N\NC(=O)C2=NNC(=O)C2C)c1O (configuration not stated) the Potency was 23.1 µM (active). For CSc1ccc(NC(=O)Cn2nnnc2-c2ccccc2F)cc1, the Potency was “inactive”. For C[C@H]1COc2cc(N3CCSCC3)ccc2S(=O)(=O)N1, the Potency was “inactive”. For O=C(CSCc1ccccc1Cl)NNC(=O)c1ccccc1, the Potency was “inactive”. For COc1ccc(CNC(=O)c2cc3c(=O)[nH]c4ccccc4c3s2)cc1, the Potency was “inactive”. In the case of C=CCNC(=O)C12CC3CC(C1)CC(C(=O)NCC=C)(C3)C2, the Potency is reported as “inactive”. In the case of Cc1ccccc1-n1cc(CNC(=O)C2CCC(=O)N(C3CC3)C2)cn1 (configuration not stated), the Potency is reported as “inactive”. In the case of O=C(NC1CC(=O)N(c2ccc(F)cc2)C1)C1CCCCC1 (configuration not stated), the Potency is reported as “inactive”. For CN1CCN(S(=O)(=O)c2ccc(Nc3ccc(F)cc3)nc2)CC1, the Potency was “inactive”. In the case of Cc1nc(NC(CC(C)C)C(=O)O)c2nc(C)oc2n1 (configuration not stated), the Potency is reported as “inactive”. For CC(C)(C)n1nnnc1C(c1ccc2ncccc2c1)N1CCSCC1 (configuration not stated), the Potency was “inactive”. In the case of O=C(CCn1nnc2ccccc21)OCC(=O)c1ccc([N+](=O)[O-])cc1, the Potency is reported as “inactive”. With COc1ccccc1N1CCN(C(=O)c2ccc(Cl)c(S(=O)(=O)N3CCCC3)c2)CC1 the Potency was 18.4 µM (active). In the case of COC(=O)CNC(=O)c1ccccc1[N+](=O)[O-], the Potency is reported as “inactive”. For COC(=O)Cc1nc2ccccc2[nH]1, the Potency was “inactive”. For CCOc1cc(/C=N/NC(=O)c2ccncc2)cc(Br)c1O, the Potency was “inactive”. With COc1ccc(CCc2nc(-c3cccs3)no2)cc1 the Potency was “inactive”. For COc1ccc(N)c(C)c1, the Potency was “inactive”. In the case of COc1ccc(CN2[C@@H](CC(=O)O)c3cc(F)ccc3S2(=O)=O)cc1, the Potency is reported as “inactive”. With CCN1CCN(c2nc(Nc3cccc(F)c3)nc(N)c2[N+](=O)[O-])CC1 the Potency was “inactive”. For CCC(=O)c1ccc(OCC(O)CN2C(=O)NC(C)(C)C2=O)cc1 (configuration not stated), the Potency was “inactive”. With O=C1c2ccccc2C(=O)C1c1ccccc1 the Potency was “inactive”. With COc1cccc(C2Nc3cccc4cccc(c34)N2)c1 the Potency was “inactive”.

Source: PubChem BioAssay AID686978 (National Center for Advancing Translational Sciences (NCATS), 2013)
Potency means the concentration at half of the fitted maximal effect.
